# In PubChem BioAssay:
# Values joined by “and” are separate entries in the source; they are usually repeats but may differ in a detail not shown here. Equal entries are not always repeated. Records with an inconclusive call do not appear. Where a structure was tested more than once in an assay, its records may differ in their call. Some of the results follow. Active and inactive are the calls of the source. Cut-off read from the data, not from the text of the source, unless noted: active = percent of DMSO control GFP below about 86%; inactive = the rest, inconclusive results apart.
# Experiments:
# [1] = target: Regulator of G-protein signaling 16 (Homo sapiens) (UniProt O15492); test: modulators of RGS–Galpha-o binding, primary screen, biochemical, multiplexed beads, flow cytometry, RGS4/7/8/16/19 (AID 1504); settings: multiplexed bead flow cytometry, measured here: RGS16 interaction, at 10 µM;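 note: fluorescently labeled Galpha-o bound to GDP with aluminium fluoride binding biotinylated RGS beads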
# [2] = target: Regulator of G-protein signaling 19 (Homo sapiens) (UniProt P49795); test: as above; settings: multiplexed bead flow cytometry, measured here: RGS19 interaction, at 10 µM
# [3] = target: Regulator of G-protein signaling 7 (Homo sapiens) (UniProt P49802); test: as above; settings: multiplexed bead flow cytometry, measured here: RGS7 interaction, at 10 µM
# [4] = target: Regulator of G-protein signaling 8 (Homo sapiens) (UniProt P57771); test: as above; settings: multiplexed bead flow cytometry, measured here: RGS8 interaction, at 10 µM
# [5] = disruption of biotin probe capture by avidin, counter-screen for RGS protein interaction modulators, biochemical, flow cytometry, bead-based (AID 1783;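 active = inhibition above 50%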;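 note: median green fluorescence of gated singlet beads compared with DMSO control wells; 0% = DMSO wells and 100% = complete loss of bead fluorescence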); settings: streptavidin beads, fluorescein-biotin binding; at 10 µM, stronger effect = higher value
# [6] = target: Guanine nucleotide-binding protein G(o) subunit alpha (Homo sapiens) (UniProt P09471); test: RGS8-Galphao binding modulators, confirmation, biochemical, multiplexed bead flow cytometry, single concentration (AID 1836; in the data active = binding response below about 72% or above about 130%; inactive = in between;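 note: Galphao activated as GDP AlF4 complex before binding bead RGS8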); settings: bead-based flow cytometry RGS8-Galphao binding, fluorescence; at 10 µM; actives lie on both sides
# [7] = target: Guanine nucleotide-binding protein G(o) subunit alpha (Homo sapiens) (UniProt P09471); test: RGS7-Galphao binding modulators, confirmation, biochemical, multiplexed bead flow cytometry, single concentration (AID 1837; in the data active = response below about 75% or above about 130%; inactive = in between;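 note: fluorescent Galphao activated with GDP and aluminum fluoride binding bead-coupled RGS7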); settings: bead-based flow cytometry RGS7-Galphao binding; at 10 µM; actives lie on both sides
# [8] = target: Regulator of G-protein signaling 16 (Homo sapiens) + Guanine nucleotide-binding protein G(o) subunit alpha (Homo sapiens) (UniProt O15492+P09471); test: modulators of RGS16-Galphao protein binding, confirmation, biochemical, single concentration, multiplexed bead flow cytometry (AID 1838; in the data active = response below about 74% or above about 130%; inactive = in between;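 note: Galphao activated as the GDP aluminium fluoride complex binding bead-coupled RGS16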); settings: bead-based flow cytometry, at 10 µM, actives lie on both sides
# [9] = target: Guanine nucleotide-binding protein G(o) subunit alpha (Homo sapiens) (UniProt P09471); test: modulators of RGS4-Galphao protein binding, confirmation, biochemical, single concentration, multiplexed bead flow cytometry (AID 1840; in the data active = binding response below about 74% or above about 130%; inactive = in between); settings: at 10 µM, actives lie on both sides
# [10] = target: Guanine nucleotide-binding protein G(o) subunit alpha (Homo sapiens) + Regulator of G-protein signaling 19 (Homo sapiens) (UniProt P09471+P49795); test: regulators of RGS19-Galphao binding, confirmation, biochemical, single point, multiplexed bead flow cytometry (AID 1841; in the data active = response below about 50% or above about 160%; inactive = in between;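 note: 100% = no compound control and 0% = blank background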); settings: bead-based flow cytometry RGS19-Galphao binding; at 10 µM; actives lie on both sides
# [11] = yeast TOR pathway RPL19A-GFP modulators, primary screen, cell-based, S. cerevisiae, multiplex flow cytometry (AID 1862);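 note: lower values mimic rapamycin by blocking the RPL19A rise seen in DMSO cells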; settings: S. cerevisiae RPL19A-GFP strain, flow cytometry fluorescence, 3 h; at 10 µM; stronger effect = lower value
# [12] = modulators of MEP2-GFP levels in yeast, primary screen, S. cerevisiae, multiplex flow cytometry (AID 1867;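 active = GFP response, as percent of the DMSO control, above the screen-wide mean plus 3 SD, about 139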;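 note: median GFP channel fluorescence of barcode-gated MEP2-GFP cells measured by flow cytometry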); settings: S. cerevisiae MEP2-GFP strain, 3 h, at 10 µM, stronger effect = higher value, 100% means same as DMSO wells
# [13] = modulators of CIT2-GFP expression in yeast, primary screen, S. cerevisiae, GFP fusion, multiplex flow cytometry (AID 1870;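 active = percent response above a set limit, the screen-wide mean plus 3 SD, cut at about 130% in these data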;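 note: barcoded CIT2-GFP strain pooled with four other GFP strains with rapamycin as positive control; median GFP fluorescence per well over plate mean of DMSO wells so 100% = DMSO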); settings: 3 h, at 10 µM, stronger effect = higher value
# [14] = modulators of LAP4-GFP expression in yeast, primary screen, S. cerevisiae, multiplex flow cytometry (AID 1873;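 active = GFP signal, as percent of the solvent control, above the screen mean plus 3 SD, about 149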); settings: 3 h, at 10 µM, stronger effect = higher value
# [15] = modulators of AGP1-GFP expression in yeast TOR pathway, primary screen, cell-based, multiplex flow cytometry, S. cerevisiae (AID 1887;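 active = GFP signal above the screen-wide mean plus 3 SD, that is over about 124.5% of the solvent control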;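 note: AGP1-GFP fusion strain of S. cerevisiae within a five-strain barcoded multiplex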); settings: 3 h, at 10 µM, stronger effect = higher value
# [16] = RPL19A-GFP modulators, yeast TOR pathway, confirmation, cell-based, S. cerevisiae, flow cytometry, cherry picks, mother/daughter gates (AID 2270;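 active = GFP response below 50% of the DMSO control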); settings: S. cerevisiae RPL19A-GFP strain, 3 h, at 10 µM, stronger effect = lower value, 100 = same GFP as DMSO wells
# [17] = LAP4-GFP expression modulators in yeast, confirmation, cell-based, cherry picks, flow cytometry, mother/daughter gates (AID 2271;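 active = GFP response above 150% of the DMSO control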;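 note: ratio of sample to DMSO plate mean so 100% equals DMSO level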); settings: S. cerevisiae LAP4-GFP strain, 3 h, at 10 µM, stronger effect = higher value, 100 means same as DMSO control
# [18] = modulators of MEP2-GFP levels in yeast, confirmation, S. cerevisiae, flow cytometry GFP, cherry picks (AID 2272;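 active = GFP response above 150% of the DMSO control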;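 note: ratio of well signal to plate DMSO mean so 100% equals DMSO level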); settings: S. cerevisiae MEP2-GFP strain, 3 h, at 10 µM, stronger effect = higher value
# [19] = modulators of CIT2-GFP expression in yeast, confirmation, S. cerevisiae, GFP fusion, cherry picks, mother/daughter gates (AID 2274;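 active = GFP response above 150% of the DMSO level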); settings: S. cerevisiae CIT2-GFP strain, flow cytometry, 3 h, at 10 µM, stronger effect = higher value
# [20] = inhibitors of CD8+ T cell-vesicle binding, pilot screen, LFA-1/ICAM-1 modulator project, MLPCN validation set, flow cytometry (AID 2523;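 active = response below a set limit, under 55% cells CD8-positive and vesicle-bound, and CD8 cells' 90th-percentile brightness under 279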;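 for vesicle binding response: mean PE anti-B7-1 fluorescence of CD8+ cells relative to row control; 100% = QL9-loaded vesicles with DMSO vehicle in the same plate row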); settings: 2C mouse CD8+ T cells, at 7 µM, stronger effect = lower value; double positive events: measured here: CD8+/vesicle+ event percentage
# [21] = measured here: daughter cell gate
# [22] = measured here: mother cell gate
# [23] = measured here: daughter cell gate response
# [24] = measured here: mother cell gate response
# Guanine nucleotide-binding protein G(o) subunit alpha (Homo sapiens) + Regulator of G-protein signaling 19 (Homo sapiens), sequence (P09471 whole entry, looked up): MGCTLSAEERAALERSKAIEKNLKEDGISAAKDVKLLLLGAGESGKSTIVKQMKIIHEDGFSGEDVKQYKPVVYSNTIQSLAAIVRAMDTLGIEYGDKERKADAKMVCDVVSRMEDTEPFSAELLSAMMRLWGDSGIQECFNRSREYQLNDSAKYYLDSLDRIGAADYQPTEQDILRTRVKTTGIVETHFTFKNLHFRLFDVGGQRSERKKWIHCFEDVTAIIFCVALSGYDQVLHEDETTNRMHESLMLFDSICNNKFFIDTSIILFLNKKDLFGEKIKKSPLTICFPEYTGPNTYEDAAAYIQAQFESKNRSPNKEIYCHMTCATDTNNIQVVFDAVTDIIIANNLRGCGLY
# Guanine nucleotide-binding protein G(o) subunit alpha (Homo sapiens) + Regulator of G-protein signaling 19 (Homo sapiens), sequence (P49795 whole entry, looked up): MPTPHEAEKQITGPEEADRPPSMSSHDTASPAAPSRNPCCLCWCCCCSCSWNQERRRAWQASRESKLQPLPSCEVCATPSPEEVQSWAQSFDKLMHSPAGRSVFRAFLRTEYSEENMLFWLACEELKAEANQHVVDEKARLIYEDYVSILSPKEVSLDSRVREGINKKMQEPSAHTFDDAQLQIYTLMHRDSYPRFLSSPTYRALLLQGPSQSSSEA
# Guanine nucleotide-binding protein G(o) subunit alpha (Homo sapiens), sequence (P09471 whole entry, looked up): as the sequence (P09471 whole entry, looked up) above
# Regulator of G-protein signaling 16 (Homo sapiens) + Guanine nucleotide-binding protein G(o) subunit alpha (Homo sapiens), sequence (O15492 whole entry, looked up): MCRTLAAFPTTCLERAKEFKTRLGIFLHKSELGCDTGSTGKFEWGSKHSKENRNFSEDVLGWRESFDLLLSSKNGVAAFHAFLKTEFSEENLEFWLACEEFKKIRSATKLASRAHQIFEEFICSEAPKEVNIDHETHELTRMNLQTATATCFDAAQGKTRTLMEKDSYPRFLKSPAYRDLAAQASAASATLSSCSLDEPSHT
# Regulator of G-protein signaling 16 (Homo sapiens) + Guanine nucleotide-binding protein G(o) subunit alpha (Homo sapiens), sequence (P09471 whole entry, looked up): as the sequence (P09471 whole entry, looked up) above
structure (smiles),measurement,setting,value
COC(=O)c1ccccc1OCC(=O)N1CCN(c2ccc(Cl)cc2)CC1,RGS16–Galpha-o binding response,[1],461%
same,RGS19–Galpha-o binding response,[2],7560%
same,RGS7–Galpha-o binding response,[3],290%
same,RGS8–Galpha-o binding response,[4],132%
COc1cc(C(=O)Nc2cc(C(F)(F)F)ccc2N2CCOCC2)ccc1O,RGS16–Galpha-o binding response,[1],9.57%
same,RGS19–Galpha-o binding response,[2],135%
same,RGS7–Galpha-o binding response,[3],84.8%
same,RGS8–Galpha-o binding response,[4],70.4%
same,inhibition,[5],0.3% (inactive)
same,binding response (% of control),[6],104% (inactive)
same,response (percent of control binding),[7],102% (inactive)
same,response (% of control binding),[8],98.8% (inactive)
same,binding response (% of control),[9],97.9% (inactive)
same,response (percent of control binding),[10],86.5% (inactive)
CCOC(=O)C1Sc2[nH]c(=O)sc2C(c2ccc(Cl)cc2)C1C(=O)OCC (stereo unspecified),RGS16–Galpha-o binding response,[1],-39.2%
same,RGS19–Galpha-o binding response,[2],128%
same,RGS7–Galpha-o binding response,[3],-17.7%
same,RGS8–Galpha-o binding response,[4],7.38%
C[C@H]1C[C@@H]2[C@H]([C@@H](O)C[C@@]3(C)[C@H]2CC[C@]3(O)C(=O)CO)[C@@]2(C)C=CC(=O)C=C12,percent of DMSO control GFP,[11],85.8% (active)
same,GFP response vs DMSO,[12],145% (active)
same,percent response of DMSO control,[13],93.9% (inactive)
same,GFP response vs DMSO,[14],80.3% (inactive)
same,"GFP response, % of DMSO",[15],83.6% (inactive)
same,GFP response vs DMSO,[16],96.6% (inactive)
same,GFP response vs DMSO,[16]; [21],96.6%
same,GFP response vs DMSO,[16]; [22],96.6%
same,GFP response relative to DMSO,[17],103% (inactive)
same,GFP response relative to DMSO,[17]; [23],102%
same,GFP response relative to DMSO,[17]; [24],99.3%
same,GFP response vs DMSO,[18],105% (inactive)
same,"GFP response, % of DMSO",[19],99.7% (inactive)
same,"GFP response, % of DMSO",[19]; [21],99.1%
same,"GFP response, % of DMSO",[19]; [22],98.5%
same,double positive events,[20],77.3%
same,vesicle binding response,[20],227% (inactive)
CC(C)CC(=O)Nc1ccc2oc(-c3ccncc3)nc2c1,percent of DMSO control GFP,[11],92.2% (inactive)
same,GFP response vs DMSO,[12],144% (active)
same,percent response of DMSO control,[13],103% (inactive)
same,GFP response vs DMSO,[14],82.5% (inactive)
same,"GFP response, % of DMSO",[15],83.8% (inactive)
same,GFP response vs DMSO,[16],103% (inactive)
same,GFP response vs DMSO,[16]; [21],99.8%
same,GFP response vs DMSO,[16]; [22],104%
same,GFP response relative to DMSO,[17],98.7% (inactive)
same,GFP response relative to DMSO,[17]; [23],98.7%
same,GFP response relative to DMSO,[17]; [24],101%
same,GFP response vs DMSO,[18],97.8% (inactive)
same,"GFP response, % of DMSO",[19],108% (inactive)
same,"GFP response, % of DMSO",[19]; [21],99.7%
same,"GFP response, % of DMSO",[19]; [22],107%
same,double positive events,[20],71.3%
same,vesicle binding response,[20],292% (inactive)
C[n+]1ccccc1/C=N/O,percent of DMSO control GFP,[11],99.2% (inactive) and 98.9% (inactive)
same,GFP response vs DMSO,[12],143% (active) and 101% (inactive)
same,percent response of DMSO control,[13],101% (inactive) and 95.5% (inactive)
same,GFP response vs DMSO,[14],90.2% (inactive) and 97% (inactive)
same,"GFP response, % of DMSO",[15],98.2% (inactive) and 98.3% (inactive)
same,GFP response vs DMSO,[16],99% (inactive)
same,GFP response vs DMSO,[16]; [21],99.5%
same,GFP response vs DMSO,[16]; [22],99.6%
same,GFP response relative to DMSO,[17],98.7% (inactive)
same,GFP response relative to DMSO,[17]; [23],100%
same,GFP response relative to DMSO,[17]; [24],101%
same,GFP response vs DMSO,[18],100% (inactive)
same,"GFP response, % of DMSO",[19],111% (inactive)
same,"GFP response, % of DMSO",[19]; [21],108%
same,"GFP response, % of DMSO",[19]; [22],112%
same,double positive events,[20],60.5% and 64%
same,vesicle binding response,[20],142% (inactive) and 180% (inactive)
CCOC(=O)CCP(=O)(O)C(O)(c1ccccc1)c1ccccc1,inhibition,[5],2.2% (inactive)
same,binding response (% of control),[6],99.3% (inactive)
same,response (percent of control binding),[7],101% (inactive)
same,response (% of control binding),[8],101% (inactive)
same,binding response (% of control),[9],100% (inactive)
same,response (percent of control binding),[10],99.5% (inactive)
Cc1c(Br)cc(C(=O)N2CCCCCC2)c(C)c1C,inhibition,[5],-0.3% (inactive)
same,binding response (% of control),[6],102% (inactive)
same,response (percent of control binding),[7],102% (inactive)
same,response (% of control binding),[8],102% (inactive)
same,binding response (% of control),[9],102% (inactive)
same,response (percent of control binding),[10],104% (inactive)
